A short description of test [1]: Vero cells viability qHTS for Zika virus inhibitors (AID 1347167). The conditions noted are these: cytotoxicity counter-screen (Zika); series mostly up to 45.9 µM. The essentials:
(§1)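 To flag cytotoxic protease inhibitors, viability is measured by ATP-dependent luminescence (CellTiter Glo) after cells attached overnight receive compound for 24 to 48 hours in DMEM with 4% FBS.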
On the technique in general: qHTS replaces the single test concentration by a dilution series.

Test [2] can be described thus: HepG2 cells viability qHTS for Zika virus inhibitors (AID 1347168). Also: potency is read from the fitted curve at half-maximal effect. The conditions noted are these: Zika counter-screen; series mostly up to 45.9 µM. The essentials: as §1
The nature of test [3]: OV-KATE Cancer Cell Toxicity qHTS against the NCATS CANVASS Library (AID 1347345). The conditions noted are these: OV-KATE cells viability, CellTiter-Glo luminescence, 72 h; series mostly up to 38.3 µM. The method in brief: (§2)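 1000 cells/well; 4 h settle; 11-pnt titration; 72 h, 37 degrees C, 5% CO2; CellTiter-Glo, 15min RT; luminescence read.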
The nature of test [4]: HPAF-II Cancer Cell Toxicity qHTS against the NCATS CANVASS Library (AID 1347346). Also: nearly all actives have a fitted effect of over 55% in size. The conditions noted are these: HPAF-II viability, CellTiter-Glo ATP luminescence, 72 h; series mostly up to 38.3 µM. The method in brief:
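First, HPAF-II cells are plated (1000 cells/well) and held 4 h at 37 degrees C. Next, compounds are pin-transferred as an 11-point series. After 72 h, CellTiter-Glo is added and luminescence measured.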

Test [5] is described as follows: UWB1.289 Cancer Cell Toxicity qHTS against the NCATS CANVASS Library (AID 1347347). Also: nearly all actives have a fitted effect of over 60% in size. The conditions noted are these: UWB1.289 viability, CellTiter-Glo luminescence, 72 h; series mostly up to 38.3 µM. The method in brief: as §2
The nature of test [6]: OV-SAHO Cancer Cell Toxicity qHTS against the NCATS CANVASS Library (AID 1347348). Also: nearly all actives have a fitted effect of over 55% in size. The conditions noted are these: OV-SAHO viability, CellTiter-Glo luminescence, 72 h; series mostly up to 38.3 µM. The essentials: as §2
Test [7] can be described thus: Panc-1005 Cancer Cell Toxicity qHTS against the NCATS CANVASS Library (AID 1347349). Also: nearly all actives have a fitted effect of over 60% in size. The conditions noted are these: Panc-1005 viability, CellTiter-Glo luminescence, 72 h; series mostly up to 38.3 µM. The essentials:
as §2

The structures appear in SMILES notation. Values joined by “and” are separate entries in the source; they are usually repeats but may differ in a detail not shown here. Identical values can stand only once. Results filed as inconclusive are left out. Active and inactive are the calls of the source. Calls follow the shape of the dose curve; as a rule, active = well fitted cell-killing curve with a large enough effect; inconclusive = small, poorly fitted or top-dose-only effect; inactive = flat fitted curve, though single readings scatter.

As to `CN(C)[C@@H]1C(=O)C(C(N)=O)=C(O)[C@@]2(O)C(=O)C3=C(O)c4c(O)cccc4[C@@](C)(O)[C@H]3[C@H](O)[C@@H]12`, the Potency result in test [1] and in test [2] was “inactive” in each case.
In the case of `CC1=C(O)C(=O)C=C2C1=CC=C1[C@@]2(C)CC[C@@]2(C)[C@@H]3C[C@](C)(C(=O)O)CC[C@]3(C)CC[C@]12C`, the Potency in test [2] is 18.5 µM (active) and 7.37 µM (active).
For `NCCc1c[nH]c2ccc(O)cc12`, the call in test [3], in test [4], in test [5], in test [6] and in test [7] was inactive.
Consider `NCCc1c[nH]c2ccccc12`, for which the compound was called inactive in test [3], in test [4], in test [5], in test [6] and in test [7].

These data come from PubChem BioAssay (NCATS).
